Screening data: PubChem BioAssay, National Center for Advancing Translational Sciences (NCATS)
DT40 TDP1 CPT: qHTS for Inhibitors of human tyrosyl-DNA phosphodiesterase 1 (TDP1): qHTS in cells in presence of CPT. Potency, µM (top dose mostly 46.2 µM), for the others: at the top dose activity change, negative = growth inhibition, usual class: inhibitors. chicken DT40 Tdp1-/-;hTDP1 cells + 20 nM CPT, ATP luminescence, 48 h. hit rate 12% among 420,000; also: potency is read from the fitted curve at half-maximal effect; % is scaled to controls: 0 for no effect and ±100 for the full control effect; nearly all actives have a fitted effect of over 55% in size
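Cell growth measured by CellTiter-Glo luminescence after a minimum 48 h, 37 C compound exposure with 20 nM CPT in Tdp1-knockout DT40 cells stably expressing hTDP1, seeded 400/well; qHTS titration format.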
TGFb inhibitor: qHTS for Inhibitors of TGF-b; HepG2 CAGA-GFP TGF-b/SMAD3 reporter, GFP fluorescence, 18 h; TGF-beta stimulated, 500 pg/mL final; Potency, µM (titrated, usually from 46.1 µM), inactives show at the top dose activity, negative = inhibition, usual class: inhibitors; hit rate 1.2% among 410,000; AID 588855, 2011; also: potency is read from the fitted curve at half-maximal effect; % is scaled to controls: 0 for no effect and ±100 for the full control effect; nearly all actives have a fitted effect of over 65% in size
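GFP signal (ex488/em500-530) from TGF-beta-stimulated HEPG2 CAGA-GFP cells, 500 pg/mL final, 18 h at 37 degrees C in DMEM plus 1% FBS, normalized to unstimulated and DMSO-stimulated controls.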
TDP1 block: qHTS Assay for Inhibitors of Tyrosyl-DNA Phosphodiesterase (TDP1); recombinant TDP1, AlphaScreen DNA substrate cleavage; Potency, µM (doses to about 130 µM), inactives show top-dose activity change, negative = inhibition, most hits filed as inhibitors; hit rate 0.28% among 350,000; also: potency is read from the fitted curve at half-maximal effect; % is scaled to controls: 0 for no effect and ±100 for the full control effect; nearly all actives have a fitted effect of over 40% in size
Target sequence (Q9NUW8 whole entry, looked up): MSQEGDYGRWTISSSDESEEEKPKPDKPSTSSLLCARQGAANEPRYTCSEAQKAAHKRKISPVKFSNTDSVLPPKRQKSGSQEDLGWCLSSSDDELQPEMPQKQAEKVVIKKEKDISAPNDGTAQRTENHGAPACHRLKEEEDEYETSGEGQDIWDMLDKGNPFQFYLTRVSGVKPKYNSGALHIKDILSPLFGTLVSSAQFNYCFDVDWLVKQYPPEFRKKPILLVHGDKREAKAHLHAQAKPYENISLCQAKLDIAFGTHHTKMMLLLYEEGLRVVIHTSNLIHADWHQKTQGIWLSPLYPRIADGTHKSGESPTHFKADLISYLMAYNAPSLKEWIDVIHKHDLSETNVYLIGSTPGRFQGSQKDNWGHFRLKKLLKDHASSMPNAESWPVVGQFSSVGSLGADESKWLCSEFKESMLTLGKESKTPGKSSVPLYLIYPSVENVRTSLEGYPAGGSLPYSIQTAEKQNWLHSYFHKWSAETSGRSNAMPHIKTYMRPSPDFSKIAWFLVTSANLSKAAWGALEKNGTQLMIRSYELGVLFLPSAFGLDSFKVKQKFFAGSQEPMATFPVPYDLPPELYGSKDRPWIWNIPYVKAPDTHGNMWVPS
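Enzyme-compound mixtures sat 15 min at room temperature, followed by a 5 min reaction with 15 nM final substrate and 10 min with AlphaScreen beads. Recombinant human Tdp1 was used at 1 nM final.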
HepG2 viability: qHTS for Inhibitors of TGF-b: Cytotox Counterscreen; HepG2 CAGA-GFP viability, ATP luminescence, 18 h; Potency, µM (doses to about 46.1 µM), inactives show at the top dose activity change, negative = cytotoxicity, actives largely listed as cytotoxic; hit rate 0.76% among 410,000; AID 588856, 2011; also: potency is read from the fitted curve at half-maximal effect
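CellTiter-Glo luminescence gave cytotoxicity after 18 hours at 37 degrees C. The cells were HepG2 CAGA-GFP in 1% FBS DMEM, stimulated with 500 pg/mL TGF-beta after compound addition. %Activity was normalised to no-cell wells (complete cell-killing) and DMSO (no toxicity), and curves were fitted and classified.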
IL-1B inflam inh: qHTS for Inhibitors of Inflammasome Signaling: IL-1-beta AlphaLISA Primary Screen. THP-1 LPS/ATP IL-1B secretion, AlphaLISA, 16 h; hits give low values. activity change, % at 57.5 µM. hit rate 4.7% among 360,000. AID 743279, 2014; in the data active = activity change below about -50%; inconclusive = mostly about -30% to -49%; also: % is scaled to controls: 0 for no effect and ±100 for the full control effect
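THP-1 cells pretreated 1 hr with compounds (up to 57.5 uM final), then stimulated with LPS (250 ng/mL final) plus ATP (1.25 mM final); secreted IL-1B measured by AlphaLISA after 16 hr, decreased signal indicating inhibition.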
DT40 TDP1 no CPT: qHTS for Inhibitors of human tyrosyl-DNA phosphodiesterase 1 (TDP1): qHTS in cells in absence of CPT; DT40 Tdp1-/- hTDP1 cells, no CPT, ATP luminescence, 48 h; Potency, µM (doses to about 46.2 µM), without a hit: at the highest dose activity change, negative = growth inhibition, usual class: inhibitors; hit rate 15% among 420,000; AID 686978, 2013; also: potency is read from the fitted curve at half-maximal effect; % is scaled to controls: 0 for no effect and ±100 for the full control effect; nearly all actives have a fitted effect of over 55% in size
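A cellular qHTS used chicken DT40 cells lacking endogenous Tdp1 but carrying stably transfected human TDP1. Compounds were applied without camptothecin, and cell growth kinetics were judged by ATP-dependent luminescence after ≥48 hr.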
* marks the source's active call; other numbers are inactive results; [ ] = dose if it differs, or a comment. The list is not random: actives were taken first. Their share in the collection is about 19%. Unless noted, calls follow the shape of the dose curve; as a rule, active = well fitted curve in the direction sought with a large enough effect; inconclusive = small, poorly fitted or top-dose-only effect, or another doubt; inactive = no such curve, though single readings can be large; an effect the other way counts as inactive or inconclusive.

`CCC(=O)N1CCc2cc(S(=O)(=O)CCC(=O)Nc3nc(C)cs3)ccc21` gave DT40 TDP1 CPT inconclusive, TGFb inhibitor -4%, TDP1 block -2%, HepG2 viability -13%, IL-1B inflam inh -58* and DT40 TDP1 no CPT inconclusive.
`O=C(Nc1ccc(NC(=O)c2cccs2)cc1)c1ccc(Br)o1` gave DT40 TDP1 CPT inconclusive, TGFb inhibitor 4%, HepG2 viability -20%, IL-1B inflam inh -21 and DT40 TDP1 no CPT inconclusive.
For COc1ccc2[nH]c(=O)c(CNc3ccccc3C)cc2c1 the results were DT40 TDP1 CPT 9.2µM*, TGFb inhibitor -10%, HepG2 viability -13%, IL-1B inflam inh 40 and DT40 TDP1 no CPT 23µM*.
O=C1/C(=C\c2ccccc2)CN(C(=O)CCN2CCCCC2)C/C1=C/c1ccccc1 was read as DT40 TDP1 CPT 1.3µM*, TGFb inhibitor 16µM*, HepG2 viability -106%, IL-1B inflam inh -67* and DT40 TDP1 no CPT 1.5µM*.
`O=C(OCC#CCSc1nnc(-c2cccc3ccccc23)o1)c1ccc(OC(F)(F)F)cc1` gave TDP1 block -8%.
`CC1(C)Cc2c(sc3ncnc(NN)c23)CO1` gave DT40 TDP1 CPT inconclusive, TGFb inhibitor inconclusive, TDP1 block 4%, HepG2 viability -53%, IL-1B inflam inh 70 and DT40 TDP1 no CPT inconclusive.
For COc1ccccc1NS(=O)(=O)c1ccc2nc(CCl)[nH]c2c1 the results were DT40 TDP1 CPT inconclusive, TGFb inhibitor 6%, TDP1 block 4%, HepG2 viability -6%, IL-1B inflam inh 5 and DT40 TDP1 no CPT inconclusive.
Cc1ccc(C(=O)Nc2c(C)nc3ccccn3c2=O)cc1C was read as DT40 TDP1 CPT -22%, TGFb inhibitor -19%, TDP1 block 0%, HepG2 viability -20% and DT40 TDP1 no CPT -22%.
Screening Cc1ccc(C)c(NC(=O)Cn2ncc3c([nH]c4ccccc43)c2=O)c1 returned DT40 TDP1 CPT 1%, TGFb inhibitor 5%, TDP1 block 2%, HepG2 viability 4% and DT40 TDP1 no CPT -4%.
`COc1ccc(N(C)S(=O)(=O)c2cccc(C(=O)Nc3ccc(-n4cnnn4)cc3)c2)cc1` gave DT40 TDP1 CPT 18µM*, TGFb inhibitor 11%, TDP1 block 7%, HepG2 viability -20%, IL-1B inflam inh -4 and DT40 TDP1 no CPT 18µM*.
`O=C(NC1CCCC1)c1cc(Cl)ccc1[N+](=O)[O-]` gave DT40 TDP1 CPT -7%, TGFb inhibitor -2%, TDP1 block -5%, HepG2 viability 4%, IL-1B inflam inh 3 and DT40 TDP1 no CPT 0%.
Cc1ccc(S(=O)(=O)N2CCN(c3nc(-c4cncn4C)nc4ccccc34)CC2)cc1 was read as DT40 TDP1 CPT 20µM*, TDP1 block 8% and DT40 TDP1 no CPT inconclusive.
c1ccc(C(c2ccccc2)N2CCN(Cc3nnnn3C3CCCC3)CC2)cc1 was read as DT40 TDP1 CPT inconclusive, TGFb inhibitor inconclusive, TDP1 block 2%, HepG2 viability 5%, IL-1B inflam inh -14 and DT40 TDP1 no CPT 16µM*.
Screening N#CC1=C(N)OC2=C(CC/C2=C\c2ccccc2)C1c1ccccc1 (stereo not given) returned DT40 TDP1 CPT 13µM*, TGFb inhibitor 66%, TDP1 block 4%, HepG2 viability -1%, IL-1B inflam inh -22 and DT40 TDP1 no CPT 10µM*.
For N#Cc1ccccc1CSc1ccc(-c2nc3ccccc3[nH]2)cn1 the results were DT40 TDP1 CPT inconclusive, TGFb inhibitor 0%, TDP1 block -5%, HepG2 viability -43%, IL-1B inflam inh -71* and DT40 TDP1 no CPT inconclusive.
CCOC(=O)c1ccc(N(C(=O)c2ccco2)C(C(=O)NC2CCCC2)c2ccncc2)cc1 (stereo not given) was read as DT40 TDP1 CPT -17%, TGFb inhibitor -8%, TDP1 block 11%, HepG2 viability -2%, IL-1B inflam inh -3 and DT40 TDP1 no CPT inconclusive.
For CN(C)c1ccc(Nc2ncnc3sc4c(c23)CCCC4)cc1 the results were DT40 TDP1 CPT inconclusive, TGFb inhibitor 11%, TDP1 block 16%, HepG2 viability -36% and DT40 TDP1 no CPT 23µM*.
`COC(=O)[C@@H](NC(=O)O[C@@H]1C(=O)c2cc(OC)ccc2O[C@H]1c1ccc(OC)c(Br)c1)C(C)C` gave TDP1 block 4%.
`Cc1cccc(-c2nn(-c3ccccc3)cc2C(=O)N2CCN(C3CCS(=O)(=O)C3)CC2)c1` (stereo not given) gave DT40 TDP1 CPT -4%, TGFb inhibitor -7%, TDP1 block 2%, HepG2 viability -4%, IL-1B inflam inh 2 and DT40 TDP1 no CPT -6%.
For COc1ccc(NS(=O)(=O)c2ccc(N3CCOCC3)c(NC(=O)c3cccc(F)c3)c2)cc1 the results were DT40 TDP1 CPT 9.2µM*, TGFb inhibitor -7%, TDP1 block 3%, HepG2 viability 3%, IL-1B inflam inh -29 and DT40 TDP1 no CPT 8.2µM*.
`O=c1c(Br)ccc(Br)cc1Br` gave DT40 TDP1 CPT 0.029µM*, TGFb inhibitor 1.6µM*, HepG2 viability 4µM*, IL-1B inflam inh -100* and DT40 TDP1 no CPT 0.065µM*.
Cc1ccccc1N1CCN(C2CCCN(C(=O)c3ccc(Cl)s3)C2)CC1 (stereo not given) was read as DT40 TDP1 CPT inconclusive, TGFb inhibitor -18%, TDP1 block 5%, HepG2 viability -6%, IL-1B inflam inh -11 and DT40 TDP1 no CPT inconclusive.
For COc1ccc(C(=O)NC2CCN(CC(=O)Nc3cccc(OC)c3)CC2)cc1 the results were DT40 TDP1 CPT -12%, TGFb inhibitor -22%, HepG2 viability -29%, IL-1B inflam inh -23 and DT40 TDP1 no CPT 17%.
Screening CCCN(CC(=O)Nc1ccc(Cl)cc1Cl)C(=O)/C=C/c1ccco1 returned DT40 TDP1 CPT inconclusive, TGFb inhibitor -9%, TDP1 block -1%, HepG2 viability -6%, IL-1B inflam inh -24 and DT40 TDP1 no CPT 16µM*.
Screening O=C(/C=C/c1ccc(O)cc1)c1ccccc1O returned DT40 TDP1 CPT 26µM*, TDP1 block 23%[56.1 µM] and DT40 TDP1 no CPT 15µM*.
Screening CCOc1ccc(-c2nnc(SCC(=O)NC(C)(C)C)nc2-c2ccc(OCC)c(OC)c2)cc1OC returned DT40 TDP1 CPT inconclusive, TGFb inhibitor 0%, HepG2 viability 4%, IL-1B inflam inh 3 and DT40 TDP1 no CPT -20%.
